# Results from the supplement of paper PMC8728848.
# Shown is part of a subset that was picked to be rich in the strongest signals.
# What was measured:
# Assay in all cases: glycan array binding signal (z-score within array); higher = stronger binding
# Settings in all cases: glycan notation: IUPAC condensed, linker removed
# [1] = target: Fuc(a1-2)Gal(b1-3)GlcNAc(b1-2)Man(a1-3)[Fuc(a1-2)Gal(b1-3)GlcNAc(b1-2)Man(a1-6)]Man(b1-4)GlcNAc(b1-4)[Fuc(a1-6)]GlcNAc
# In short: (§1)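 Negative Z-scores can be read as non-binding. The Z-score is calculated within each array and then averaged across arrays of one protein sequence at different concentrations or buffers and across linkers. Arrays, 3228 in all, were curated from the Consortium for Functional Glycomics database and kept only where the protein sequence was available.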
# [2] = target: Fuc(a1-2)Gal(b1-3)GlcNAc(b1-3)[Gal(b1-4)GlcNAc(b1-6)]Gal(b1-4)Glc
# In short: as §1
# [3] = target: Fuc(a1-2)Gal(b1-4)GlcNAc(b1-3)GalNAc
# In short: as §1
# [4] = target: Fuc(a1-2)Gal(b1-4)[Fuc(a1-3)]GlcNAc(b1-2)[Fuc(a1-2)Gal(b1-4)[Fuc(a1-3)]GlcNAc(b1-4)]Man(a1-3)[Fuc(a1-2)Gal(b1-4)[Fuc(a1-3)]GlcNAc(b1-2)Man(a1-6)]Man(b1-4)GlcNAc(b1-4)GlcNAc
# In short: as §1
# [5] = target: Fuc(a1-2)[GalNAc(a1-3)]Gal(b1-4)Glc
# In short: as §1
# [6] = target: Fuc(a1-2)[GalNAc(a1-3)]Gal(b1-4)[Fuc(a1-3)]GlcNAc(b1-3)GalNAc
# In short: as §1
# [7] = target: Fuc(a1-3)[Gal(b1-4)]GlcNAc(b1-3)GalNAc
# In short: as §1
# [8] = target: Gal(b1-3)GlcNAc(b1-3)Gal(b1-4)GlcNAc(b1-6)[Gal(b1-3)GlcNAc(b1-3)]Gal(b1-4)Glc
# In short: as §1
# [9] = target: Gal(b1-4)GlcNAc(b1-6)Gal(b1-4)GlcNAc
# In short: as §1
# GalNAc(b1-3)Gal = target: GalNAc(b1-3)Gal
# In short: as §1
# GalNAc(b1-4)Gal(b1-4)Glc = target: GalNAc(b1-4)Gal(b1-4)Glc
# In short: as §1
# GalNAc(b1-6)GalNAc = target: GalNAc(b1-6)GalNAc
# In short: as §1
# [10] = target: GlcNAc(a1-4)Gal(b1-4)GlcNAc(b1-3)Gal(b1-4)[Fuc(a1-3)]GlcNAc(b1-3)Gal(b1-4)[Fuc(a1-3)]GlcNAc
# In short: as §1
# [11] = target: GlcNAc(b1-3)Gal(b1-3)GalNAc
# In short: as §1
# GlcNAc(b1-3)GalNAc = target: GlcNAc(b1-3)GalNAc
# In short: as §1
# Kdn(a2-3)Gal(b1-4)Glc = target: Kdn(a2-3)Gal(b1-4)Glc
# In short: as §1
# Kdn(a2-6)Gal(b1-4)GlcNAc = target: Kdn(a2-6)Gal(b1-4)GlcNAc
# In short: as §1
# [12] = target: Man(a1-2)Man(a1-2)Man(a1-6)[Man(a1-3)]Man
# In short: as §1
# [13] = target: Man(a1-2)Man(a1-3)[Man(a1-2)Man(a1-6)]Man(a1-6)[Man(a1-2)Man(a1-2)Man(a1-3)]Man
# In short: as §1
# [14] = target: Man(a1-2)Man(a1-3)[Man(a1-2)Man(a1-6)]Man(a1-6)[Man(a1-2)Man(a1-2)Man(a1-3)]Man(b1-4)GlcNAc(b1-4)GlcNAc
# In short: as §1
# [15] = target: Man(a1-2)Man(a1-6)[Man(a1-3)]Man(a1-6)[Man(a1-2)Man(a1-2)Man(a1-3)]Man
# In short: as §1
# [16] = target: Man(a1-2)Man(a1-6)[Man(a1-3)]Man(a1-6)[Man(a1-2)Man(a1-2)Man(a1-3)]Man(b1-4)GlcNAc(b1-4)GlcNAc
# In short: as §1
# Man(a1-3)[Man(a1-6)]Man = target: Man(a1-3)[Man(a1-6)]Man
# In short: as §1
# [17] = target: Man(a1-3)[Man(a1-6)]Man(a1-6)[Man(a1-2)Man(a1-3)]Man(b1-4)GlcNAc(b1-4)GlcNAc
# In short: as §1
# [18] = target: Man(a1-3)[Man(a1-6)]Man(a1-6)[Man(a1-3)]Man
# In short: as §1
# [19] = target: Man(a1-3)[Man(a1-6)]Man(a1-6)[Man(a1-3)]Man(b1-4)GlcNAc(b1-4)GlcNAc
# In short: as §1
# [20] = target: Neu5Ac(a2-3)Gal(b1-3)GalNAc(b1-3)Gal(a1-4)Gal(b1-4)Glc
# In short: as §1
# [21] = target: Neu5Ac(a2-3)Gal(b1-3)GlcNAc
# In short: as §1
# [22] = target: Neu5Ac(a2-3)Gal(b1-4)GlcNAc(b1-2)Man(a1-3)[GlcNAc(b1-2)Man(b1-4)GlcNAc(b1-2)Man(a1-6)]Man(b1-4)GlcNAc(b1-4)GlcNAc
# In short: as §1
# [23] = target: Neu5Ac(a2-3)Gal(b1-4)GlcNAc(b1-6)[Neu5Ac(a2-3)Gal(b1-3)]GalNAc
# In short: as §1
binder,measurement,setting,value
"RS2L (Ralstonia solanacearum), B5RXL5_RALSO (protein) MAQQGVFTLPANTSFGVTAFANAANTQTIQVLVDNVVKATFTGSGTSDKLLGSQVLNSGSGAIKIQVSVNGKPSDLVSNQTILANKLNFAMVGSEDGTDNDYNDGIAVLNWPLG",glycan array binding signal (z-score),[1],0.443
same,glycan array binding signal (z-score),[2],-0.211
same,glycan array binding signal (z-score),[3],-0.205
same,glycan array binding signal (z-score),[4],-0.175
same,glycan array binding signal (z-score),[5],-0.244
same,glycan array binding signal (z-score),[6],-0.233
same,glycan array binding signal (z-score),[7],-0.24
same,glycan array binding signal (z-score),[8],-0.246
same,glycan array binding signal (z-score),[9],-0.255
same,glycan array binding signal (z-score),GalNAc(b1-3)Gal,-0.243
same,glycan array binding signal (z-score),GalNAc(b1-4)Gal(b1-4)Glc,-0.247
same,glycan array binding signal (z-score),GalNAc(b1-6)GalNAc,-0.243
same,glycan array binding signal (z-score),[10],-0.12
same,glycan array binding signal (z-score),[11],-0.245
same,glycan array binding signal (z-score),GlcNAc(b1-3)GalNAc,-0.249
same,glycan array binding signal (z-score),Kdn(a2-3)Gal(b1-4)Glc,-0.242
same,glycan array binding signal (z-score),Kdn(a2-6)Gal(b1-4)GlcNAc,-0.251
same,glycan array binding signal (z-score),[12],6.32
same,glycan array binding signal (z-score),[13],6.92
same,glycan array binding signal (z-score),[14],3.42
same,glycan array binding signal (z-score),[15],5.7
same,glycan array binding signal (z-score),[16],5.97
same,glycan array binding signal (z-score),Man(a1-3)[Man(a1-6)]Man,7.32
same,glycan array binding signal (z-score),[17],6.99
same,glycan array binding signal (z-score),[18],5.11
same,glycan array binding signal (z-score),[19],5.42
same,glycan array binding signal (z-score),[20],-0.25
same,glycan array binding signal (z-score),[21],-0.247
same,glycan array binding signal (z-score),[22],-0.245
same,glycan array binding signal (z-score),[23],-0.254
